Hit rate of the full screen: of about 320,000 compounds, about 2,100 (0.66%) were called active. Inconclusive results (about 53%) are left out. Calls follow the shape of the dose curve; as a rule, active = well fitted inhibition curve with a large enough effect in the signal ratio, with a control signal flat (not every such curve was filed as active); inconclusive = small, poorly fitted or top-dose-only effect, or effect the other way, or a change in a side signal; inactive = flat fitted curve, though single readings scatter; the % refers to the signal ratio. Only a selection was taken, and actives are over-represented in it overall.
Potency is read from the fitted curve at half-maximal effect.

This test is described as follows: qHTS Assay for Lipid Storage Modulators in Drosophila S3 Cells.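 As to cell number change: cells counted by Cell Tracker Red CMTPX staining in the red channel.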 As to lipid storage change, negative = inhibition: % is scaled to controls: 0 for no effect and ±100 for the full control effect. To be noted: BODIPY lipid droplet fluorescence, 18-24 h, cells fed with added oleic acid; cell number change: measured here: cell count max response; series mostly up to 46.1 µM; lipid storage change, negative = inhibition: at the top concentration. The procedure, abridged: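 Drosophila S3 cells got compounds at several concentrations plus oleic acid (400 uM solution). Laser-scanning cytometry with 488 nm excitation read lipid droplets at 500-530 nm and cells at 575-640 nm. Percent activity was relative to 20 uM Triacsin C.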
(In qHTS, concentration-response curves come from the screen itself.)
For the molecule `Cc1cc2c(cc1S(=O)(=O)NCc1ccccc1)n(C)c(=O)c(=O)n2C`, the call was inactive and the cell number change is -17.3%. For `COCCCn1c(SCC(=O)Nc2ccc(C)cc2)nc2ccccc2c1=O` the same measures were “inactive” and -12.3%. With `COc1ccc(-c2cc(C(=O)Nc3nc4ccccc4s3)c3ccccc3n2)cc1OC`, the “lipid storage change, negative = inhibition” value is 24.3% (inactive) and the cell number change is 2.3%. `Cc1noc(C)c1S(=O)(=O)N(CC(=O)O)c1ccc2c(c1)OCO2`: the “lipid storage change, negative = inhibition” value is 11.7% (inactive).

For `O=C(c1ccccc1Br)N1CCCC(c2nc(-c3cccs3)no2)C1` (stereo not drawn), the result was inactive. As for `O=C(COC(=O)Cn1cnc2ccccc21)NCCC1=CCCCC1`, the “lipid storage change, negative = inhibition” value is -86.9% (inactive) and the cell number change was found to be -15.3%.

Turning to `Cc1sc2nc(COC(=O)c3ccc(N4CCCC4)c([N+](=O)[O-])c3)[nH]c(=O)c2c1C`, the “lipid storage change, negative = inhibition” value was 11.9% (inactive) and the cell number change was determined as 5.98%. For `CCC(C)N(C(=O)Cn1nnc(-c2ccc(F)cc2)n1)C1CCS(=O)(=O)C1` (stereo not drawn), the molecule was classed as inactive and the cell number change is 8.11%. For the molecule `CCC(OC(=O)c1nsc(Cl)c1Cl)C(=O)NCc1cccs1` (stereo not drawn), the “lipid storage change, negative = inhibition” value was 6.89% (inactive) and the cell number change is 3.99%. With `CCOC(=O)C(N)CSC1CC(=O)N(c2ccc(OC)cc2)C1=O` (stereo not drawn), the Potency was 3.26 µM (active) and the cell number change was -13.3%. `COC(=O)C1=C(C)N=C2SC(C#N)=C(N)N2C1c1ccc(OC)cc1` (stereo not drawn): the Potency is 11.6 µM (active) and the cell number change was -10.8%. For `Cc1c(C(=O)NCCO)sc2nc3n(c(=O)c12)CCC3`, the “lipid storage change, negative = inhibition” value was -0.957% (inactive) and the cell number change came out at 20%. Take `C/C=C(\CS(=O)(=O)c1ccccc1)S(=O)(=O)c1ccccc1`: the Potency is 5.17 µM (active) and the cell number change was -14.9%. Consider `O=[N+]([O-])c1ccccc1/C=N\N1CCN(c2ccccc2)CC1`, for which the “lipid storage change, negative = inhibition” value was -22% (inactive) and the cell number change was 0.964%. On the same counts, the results for `COc1ccc(CNC(=O)c2noc(C(C)C)c2[N+](=O)[O-])cc1` are -2.76% (inactive) and 2.44%. As to `CC1(C)CC(=O)C=C(Nc2ccc(S(N)(=O)=O)cc2)C1`, the molecule was classed as inactive and the cell number change is 5.75%.

`O=C(c1c[nH]c(C(=O)C(Cl)(Cl)Cl)c1)c1ccccc1Cl`: the Potency was 25.9 µM (active) and the cell number change was -14.7%. Regarding `NC(=O)CN1C(=O)C(O)(CC(=O)/C=C\c2ccc3c(c2)OCO3)c2ccccc21` (stereo not drawn), the “lipid storage change, negative = inhibition” value is 3.04% (inactive) and the cell number change was -3.53%. On the same counts, the results for `CN(C)c1ccc(S(=O)(=O)NCC(=O)NCc2ccccc2)cc1[N+](=O)[O-]` are 24.8% (inactive) and 21.7%. Consider `COc1ccc2c(c1)c(CC(=O)Nc1cccc(S(N)(=O)=O)c1)c(C)n2C(=O)c1ccc(Cl)cc1`, for which the “lipid storage change, negative = inhibition” value is -1.43% (inactive) and the cell number change amounted to -13.5%. Regarding `O=C(CNC(=O)c1cccs1)NCC(=O)OCc1ccc(F)cc1`, the “lipid storage change, negative = inhibition” value is -4.32% (inactive) and the cell number change was -6.51%. `O=C(Nc1nc(-c2cccs2)c(C(=O)C(F)(F)F)s1)c1ccccc1`: the “lipid storage change, negative = inhibition” value is -1.08% (inactive). Regarding `CCS(=O)(=O)c1ccc2oc(SCC(=O)Nc3ccc(OC)cc3)nc2c1`, the result was inactive and the cell number change worked out at 7.84%. For the molecule `O=C(Nc1ccc(F)cc1)c1ccc(CN2CCc3ccccc3C2)cc1`, the Potency is 5.17 µM (active) and the cell number change was found to be -4.53%. On to `N#C/C(=C\c1ccccc1)C(=O)NC1CC1`, for which the “lipid storage change, negative = inhibition” value was 20% (inactive). With `Cc1ccccc1C(=O)Nc1cccc(-c2ccc3nncn3n2)c1`, the molecule was called inactive and the cell number change worked out at 10.3%. Take `CN=C1S/C(=C\c2ccc(SC)cc2)C(=O)N1C`: the Potency is 0.13 µM (active) and the cell number change was 4.2%.

Regarding `Cc1cccc(NC(=O)c2sc(Cl)nc2C)c1C`, the “lipid storage change, negative = inhibition” value was 17.3% (inactive) and the cell number change is 27.7%.

With `C=CCN1C(=O)C2(OCCCO2)c2ccccc21`, the “lipid storage change, negative = inhibition” value was -18.8% (inactive) and the cell number change is 7.72%. On the same counts, the results for `Cc1nnc(-c2ccc(Oc3ccc(Br)cc3)c([N+](=O)[O-])c2)o1` are 5.02% (inactive) and 2.33%. For `CCOC(=O)C(=NC(C)CC)NNc1cccc(C(F)(F)F)c1` (stereo not drawn) the same measures were -2.64% (inactive) and 0.302%. Turning to `CCOC(=O)C1CCN(CCC(=O)Nc2ccc(Br)c(C)c2)CC1`, the result was inactive and the cell number change is 0.794%. Take `COc1cccc(NC(C)(C)c2nnnn2-c2c(C)cccc2C)c1`: the “lipid storage change, negative = inhibition” value is -0.863% (inactive) and the cell number change is 12.6%. Turning to `CCOC(=O)C1CCCN(C(=O)C2CCN(c3nnc(-n4cccc4)s3)CC2)C1` (stereo not drawn), the Potency was 16.4 µM (active) and the cell number change is -17.4%.

For the molecule `O=C(CN1CCCCC1)N1N=C(c2cccs2)CC1c1cccs1` (stereo not drawn), the “lipid storage change, negative = inhibition” value is -0.409% (inactive) and the cell number change is 18.5%. Take `O=c1[nH]c2ccccc2nc1/C=C(\O)C(F)F`: the “lipid storage change, negative = inhibition” value is 9.85% (inactive) and the cell number change is 13.5%. On the same counts, the results for `CN(C)CCOC(=O)c1ccc2c(c1)S(=O)(=O)c1ccccc1C2=O` are 17.4% (inactive) and 0.995%. As to `COc1cc(-n2c(=O)c3ccccc3n(CC(=O)c3ccc(Br)cc3)c2=O)cc(OC)c1OC`, the “lipid storage change, negative = inhibition” value is -0.64% (inactive) and the cell number change is 7.89%. Turning to `CCN(CC)CC(=O)N1CCCC(N2CCN(c3cccc(C(F)(F)F)c3)CC2)C1` (stereo not drawn), the “lipid storage change, negative = inhibition” value was 12.5% (inactive) and the cell number change was 21%. For `O=C(Nc1ccccc1NC(=O)c1ccco1)c1ccccc1`, the Potency was 1.46 µM (active) and the cell number change is -10%. In the case of `CCOc1ccc(-n2ccc(=O)c(C(=O)Nc3ccc(S(=O)(=O)Nc4nccs4)cc3)n2)cc1`, the call was inactive and the cell number change came to -6.87%. As for `O=C(NCc1cccc(C(F)(F)F)c1)C1CCCN(c2ncccn2)C1` (stereo not drawn), the molecule was classed as inactive and the cell number change was 23.6%. As for `CS(=O)(=O)c1ccc(C(=O)NC2CCCCC2)cc1`, the “lipid storage change, negative = inhibition” value is 19.9% (inactive) and the cell number change came out at 6.12%.

With `CC(=O)N1N=C(c2ccccc2)OC12CCCC2`, the “lipid storage change, negative = inhibition” value is 1.79% (inactive) and the cell number change was 3.13%. On the same counts, the results for `COc1ccc(OCC(=O)OCC(=O)NC2CCCCC2C)cc1` (stereo not drawn) are -7.59% (inactive) and 5.06%.

On to `O=C(NC(Nc1nc2ccc([N+](=O)[O-])cc2s1)(C(F)(F)F)C(F)(F)F)c1ccccc1Cl`, for which the Potency was 5.8 µM (active) and the cell number change is -26.5%.

(Values after PubChem BioAssay AID2685 (National Center for Advancing Translational Sciences (NCATS), 2010).)
